The nature of assay [1]: qHTS assay for small molecules that induce genotoxicity in human embryonic kidney cells expressing luciferase-tagged ATAD5 (AID 651632). Further: nearly all actives have a fitted effect of over 15% in size. The procedure, abridged: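 Increased luciferase signal from ATAD5-tagged reporter cells indicates DNA-damage-driven ATAD5 induction. HEK293T cells are treated for 16 hr at 37C before detection with Amplite.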
In general terms: Quantitative high-throughput screening tests each substance at several concentrations.

Assay [2] can be described thus: qHTS assay for small molecules that induce genotoxicity in human embryonic kidney cells expressing luciferase-tagged ATAD5 - cell viability (AID 651634; calls by dose curve; further: nearly all actives have a fitted effect of over 25% in size; further: potency means the concentration at half of the fitted maximal effect). A digest of the protocol:
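Cytotoxicity counterscreen in HEK293T cells bearing an ATAD5-luciferase reporter: live-cell protease activity measured by CellTiter-Fluor fluorescence after 15.5 hr compound exposure.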

A short description of assay [3]: qHTS assay for small molecule disruptors of the mitochondrial membrane potential (AID 720635). Further: potency means the concentration at half of the fitted maximal effect. A digest of the protocol:
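HepG2 cells exposed to compound 1 hr at 37C, then Mito-MPS dye 30 min. Ratio read of aggregate (540/590 nm) versus monomer (490/535 nm) fluorescence.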

The nature of assay [4]: qHTS assay to test for compound auto fluorescence at 535 nm (green) in HepG2 cells (AID 720675).
Assay [5] in a line: qHTS assay to test for compound auto fluorescence at 460 nm (blue) in HEK293 cells (AID 720678). A digest of the protocol: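 HEK293 cells (2,000 per well, medium with 10% dialyzed FBS) attached for 4-5 hr at 37C, then received compound and stood overnight at 37C, 5% CO2. Blue fluorescence was read at Ex/Em 405/460 nm and expressed relative to triamterene.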
A short description of assay [6]: qHTS assay to test for compound auto fluorescence at 590 nm (red) in HEK293 cells (AID 720679). A digest of the protocol: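 HEK293 cells (2,000/well, medium with 10% dialyzed FBS) attached for 4-5 hr at 37C, received 23 nL compound and were incubated overnight at 37C, 5% CO2. Red fluorescence was then read at 540/590nm Ex/Em, referenced to Rose Bengal sodium.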
Assay [7] can be described thus: qHTS assay to test for compound auto fluorescence at 535 nm (green) in HEK293 cells (AID 720680).
A short description of assay [8]: qHTS assay to test for compound auto fluorescence at 460 nm (blue) in HEK293 cell free culture (AID 720681). Further: potency means the concentration at half of the fitted maximal effect. The procedure, abridged: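 Compounds were added to cell-free DMEM with 10% FBS and fluorescence read directly. The blue channel used 405 nm excitation and 460 nm emission, with triamterene as the reference fluorophore.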
Assay [9] is described as follows: qHTS assay to test for compound auto fluorescence at 535 nm (green) in HEK293 cell free culture (AID 720682). The procedure, abridged:
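Using fluorescein as calibrant, autofluorescence was quantified at 485/535 nm in cell-free DMEM containing 10% FBS after pintool addition of compound or vehicle.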

Assay [10] can be described thus: qHTS assay to test for compound auto fluorescence at 590 nm (red) in HEK293 cell free culture (AID 720683). The procedure, abridged: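 Cell-free wells of DMEM with 10% FBS received compound, and intrinsic fluorescence was read at excitation/emission 540/590 nm. Values expressed as equivalence to Rose Bengal sodium.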
Assay [11] can be described thus: qHTS assay to test for compound auto fluorescence at 460 nm (blue) in HepG2 cell free culture (AID 720685). Further: potency means the concentration at half of the fitted maximal effect. A digest of the protocol:
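Compound (23 nL) or DMSO pinned into cell-free MEM with 10% FBS; blue fluorescence read at 405/460 nm excitation/emission, expressed as auto-fluorescence equivalency to triamterene.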

A short description of assay [12]: qHTS assay to test for compound auto fluorescence at 535 nm (green) in HepG2 cell free culture (AID 720686).
Assay [13] is described as follows: qHTS assay to test for compound auto fluorescence at 460 nm (blue) in HepG2 cells (AID 720687). Further: potency means the concentration at half of the fitted maximal effect. The procedure, abridged:
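HepG2 cells in MEM with 10% FBS, attached overnight at 37 C, were exposed to compound or DMSO for 1 hr at 37 C, 5% CO2. Blue fluorescence was read at 405/460 nm, with triamterene as reference fluorophore.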

Assay [14] addresses Glucocorticoid receptor (Homo sapiens) (UniProt P04150). As to the kind of experiment: qHTS assay to identify small molecule antagonists of the glucocorticoid receptor (GR) signaling pathway (AID 720692; active means well fitted inhibition curve with a large enough effect in the signal ratio in the repeat runs, not every such curve was filed as active; the % refers to the signal ratio). The procedure, abridged:
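Cells plated, rested 4 h at 37 C/5% CO2; compounds in DMSO pin-transferred; dexamethasone added to 5 nM final; 18 h at 37 C; B/G FRET substrate added, 2 h room temperature; fluorescence measured.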

Assay [15] in a line: qHTS assay for small molecule agonists of the p53 signaling pathway - cell viability (AID 651633; calls by dose curve; further: nearly all actives have a fitted effect of over 30% in size; further: potency means the concentration at half of the fitted maximal effect). A digest of the protocol: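 p53RE-bla cells were treated with compound for 16 hours at 37 C. Cytotoxicity was then measured as CellTiter-Glo luminescence after 30 min at room temperature.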
Assay [16] can be described thus: qHTS assay to test for compound auto fluorescence at 590 nm (red) in HepG2 cells (AID 720674). The procedure, abridged:
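Fluorescence at 590 nm emission following 540 nm excitation was recorded from HepG2 wells one hour after compound transfer, with DMSO-only wells as vehicle and Rose Bengal sodium equivalency as the scale.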

Assay [17] is described as follows: qHTS assay to test for compound auto fluorescence at 590 nm (red) in HepG2 cell free culture (AID 720684). The procedure, abridged: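 Compounds are added to culture medium (MEM, 10% FBS) lacking cells, then fluorescence is read at excitation 540 nm, emission 590 nm, with Rose Bengal sodium as the equivalency standard.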
Assay [18] in a line: qHTS assay for small molecule disruptors of the mitochondrial membrane potential - cell viability (AID 720634; calls by dose curve; further: nearly all actives have a fitted effect of over 20% in size; further: potency means the concentration at half of the fitted maximal effect). The procedure, abridged: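 After overnight attachment at 37 C, HepG2 cells received compound or DMSO vehicle for 1 hr. Viability is then taken from ATP-driven luminescence following a 30 min room-temperature CellTiter-Glo step.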

Records with an inconclusive call do not appear. Calls of active or inactive are those of the source. Unless noted, the call rests on the fitted dose curve; in most records, active means well fitted curve in the direction sought with a large enough effect in the repeat runs; inconclusive means weak or mixed curves; inactive means no such curve, though single readings can be large; an effect the other way counts as inactive or inconclusive.
Tags describe the fitted curve by direction and shape or compound fluorescence and quenching.

Chain of Glucocorticoid receptor (Homo sapiens) (P04150 whole entry, looked up): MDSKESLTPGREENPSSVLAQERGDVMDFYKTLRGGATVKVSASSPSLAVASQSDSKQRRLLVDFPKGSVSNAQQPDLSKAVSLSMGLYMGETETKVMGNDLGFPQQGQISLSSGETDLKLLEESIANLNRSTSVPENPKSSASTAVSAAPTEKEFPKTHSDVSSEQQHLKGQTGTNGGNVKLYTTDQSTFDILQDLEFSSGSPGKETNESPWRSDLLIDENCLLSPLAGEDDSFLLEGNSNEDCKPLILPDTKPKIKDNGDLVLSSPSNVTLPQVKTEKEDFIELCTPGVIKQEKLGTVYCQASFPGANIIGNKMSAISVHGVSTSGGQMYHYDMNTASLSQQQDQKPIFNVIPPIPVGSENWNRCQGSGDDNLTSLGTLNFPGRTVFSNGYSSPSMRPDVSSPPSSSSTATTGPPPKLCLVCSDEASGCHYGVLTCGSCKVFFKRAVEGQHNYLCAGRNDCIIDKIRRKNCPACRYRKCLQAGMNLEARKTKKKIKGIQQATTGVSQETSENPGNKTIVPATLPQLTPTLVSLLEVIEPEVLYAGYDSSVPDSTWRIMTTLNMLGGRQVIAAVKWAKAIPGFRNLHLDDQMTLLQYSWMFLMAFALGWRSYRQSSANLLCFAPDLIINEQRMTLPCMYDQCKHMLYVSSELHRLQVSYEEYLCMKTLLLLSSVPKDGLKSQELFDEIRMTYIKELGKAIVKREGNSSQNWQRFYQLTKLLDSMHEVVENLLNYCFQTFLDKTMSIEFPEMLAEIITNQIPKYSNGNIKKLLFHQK

Regarding `CO/N=C(/C1=NOCCO1)c1ccccc1Oc1ncnc(Oc2ccccc2Cl)c1F`, the Potency entry in assay [1], in assay [2], in assay [4], in assay [5], in [8] and in [11] was “inactive” in each case. For the same molecule, the Potency result in assay [12], in assay [13] and in assay [14] was “inactive” throughout. Further, the Potency in [3] was 54400 nM (active). Further, the molecule was classed as inactive in [6], in [7], in assay [9] and in assay [10].
With `CC(=O)[O-].CC(=O)[O-].O.O.[Zn+2]`, the Potency result in [15], in assay [2], in assay [4], in [5], in assay [8] and in assay [11] was “inactive” in each case. Besides, the Potency entry in assay [12] and in [13] was “inactive” each time. In addition, the outcome in assay [16], in [6], in [7], in assay [9], in assay [10] and in assay [17] was inactive.
Regarding `CCCCn1cc[n+](C)c1` (tested in a mixture with another compound), the Potency entry in [2], in [18], in [3], in assay [4], in assay [5] and in assay [8] was “inactive” each time. The Potency result in assay [11], in [12] and in [13] was “inactive” each time. The outcome in assay [16], in assay [6], in assay [7], in [9], in [10] and in assay [17] was inactive.
Consider `CC(Cc1ccc(O)cc1)NCC(O)c1cc(O)cc(O)c1` (stereo not drawn), for which the Potency result in assay [2], in [18], in assay [3], in [4], in [5] and in assay [8] was “inactive” in each case. The Potency result in assay [11], in assay [12], in assay [13] and in [14] was “inactive” each time. Moreover, the call in assay [6], in assay [7], in assay [9], in [10] and in assay [17] was inactive.
On to `N#Cc1c2ccccc2cc2ccccc12`, for which the Potency result in [2], in assay [4] and in assay [12] was “inactive” in each case. Further, the Potency is 1720 nM (active) in [3], 2510 nM (active) in [8], 2510 nM [fluorescent] (active) in [11] and 2820 nM [fluorescent] (active) in assay [13]. Further, the molecule was classed as inactive in assay [16], in assay [6], in assay [7] and in [10].
Turning to `[Cl-].[Cl-].[Cl-].[Yb+3]`, the molecule was classed as inactive in [16], in assay [6], in assay [7], in assay [9], in [10] and in [17]. The Potency entry in [4], in [5], in assay [8], in assay [11], in assay [12] and in [13] was “inactive” each time.
As to `CC(=O)[O-].CC(=O)[O-].CC(=O)[O-].[Cr+3]`, the Potency entry in [15], in [2], in assay [4], in [5], in [8] and in assay [11] was “inactive” each time. Moreover, the Potency entry in [12] and in assay [13] was “inactive” each time. The molecule was called inactive in assay [16], in assay [6], in assay [7], in assay [9], in assay [10] and in assay [17].
Turning to `[F][Sn]([c]1ccccc1)([c]1ccccc1)[c]1ccccc1`, the Potency in assay [15] was 3060 nM (active); in assay [2], 486 nM (active); in [18] it was 19300 nM (active); in assay [3], 273 nM (active). Further, the call in assay [16], in assay [6], in [7] and in assay [9] was inactive. In addition, the Potency result in [4], in assay [8], in [11], in [12] and in assay [13] was “inactive” in each case.

These data come from PubChem BioAssay (Tox21).
